Source: ChEMBL document CHEMBL3988442, “University of Dundee, Small-Polar-MMV Screening Library” (2021)

Biological target: AMP-activated protein kinase, AMPK (Homo sapiens) (UniProt P54646+O43741+P54619+Q9UGJ0+Q9Y478+Q13131+Q9UGI9)
Experiment: AMP-dependent Kinase enzyme assay. An in vitro enzyme assay that detects ADP turnover that is directly proportional to AMPK activity. This uses naive AMPK that is activated during the assay with MK-8722
Format: functional
Design: scale not given: direction of the effect not stated beside the values
Details: 30 µM

SMILES	Percent Effect [%]
CN(CCc1ccccn1)C(=O)c1cccs1	6.23
CCCc1nnc(N2CCC(C3CCN(C)CC3)CC2)o1	-1.66
Cc1noc(CCCC(=O)N2CCNC(=O)C2)n1	-2.32
Cc1nc2c(c(NCCc3nccs3)n1)CCN(CC1CC1)CC2	6.45
CS(=O)(=O)N1CCN(C(=O)c2cncs2)CC(C(N)=O)C1 (stereo unspecified)	9.41
COCCNC(=O)N1CCOCC1c1c(C)nn(C)c1C (stereo unspecified)	-0.499
O=C(Nc1ccccc1F)NC1(CO)CCOCC1	-1.57
CC(C)c1ccc(S(=O)(=O)NC2CCN(CC(F)(F)F)C2)cc1 (stereo unspecified)	8.13
O=C(NCC(O)c1cccc(O)c1)C1CCN(C2CCCCC2)CC1 (stereo unspecified)	0.496
CN1CCN(CCOc2ccc(NC(=O)c3ccc[nH]3)cc2)CC1	6.53
COC(=O)N1CCCCC1C(=O)N1CCCN(c2ccnc(C)c2)CC1 (stereo unspecified)	-3.17
Cn1nc2c(c1NC(=O)c1ccc(Cl)s1)CCC2	0.899
CC1CCC(O)(CSc2nnnn2C2CC2)CC1 (stereo unspecified)	6.07
CN(CCCOc1ccccc1Cl)C(=O)CN1C(=O)CCNC1=O	7.42
CCC(O)Cn1nc(-c2ccc(C(=O)O)cc2)cc1-c1ccc(F)cc1 (stereo unspecified)	12
CC1(C)CC(CN2CCC3(CCC(=O)N(C4CCC4)C3)CC2)CCO1 (stereo unspecified)	-1.15
c1cc(NCc2ccsc2)cc(-c2nnc[nH]2)c1	14.3
COCC(C)(O)CNC(=O)c1cc(-c2ccc(F)cc2)nn1C (stereo unspecified)	2.75
Cc1nc(O)cc(C2(C)CCCNC2)n1 (stereo unspecified)	19.4
CCC(=O)Nc1cccc(OCC(=O)N2CC=CC2C(C)C)c1 (stereo unspecified)	-4.81
CC(C)c1nnc2n1CCN(Cc1cc(Cl)c3c(c1)OCO3)C2	8.76
